Measured values as given in PubChem BioAssay AID1159580 (chemical genetic matrix, 2015).
“And” between values parts separate entries of the source, which are not always exact repeats. Equal values may be shown once. Screen size: about 5,500 compounds; about 2,000 (36%) were called active. About 18% were inconclusive and are not listed. Rule as the data show it: active = normalized growth mostly below about 0.91 (no sharp cut-off); inconclusive = no clear call, values can overlap the other calls; inactive = mostly above about 0.92. The list shows a part of the results.

Assay: chemical genetic growth profiling, strain panel (AID 1159580);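 also: tested at 20 µM; growth read once vehicle control cultures reached saturation at 30 °C; 1 = growth at the plate median or of vehicle wells; lower values mean less growth of the strain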
Settings: growth OD

Measured: normalized growth

O=c1[nH]c2ccccc2n1C1CCN(CCCC(c2ccc(F)cc2)c2ccc(F)cc2)CC1
active: S. cerevisiae deletion strains, locus YLL001W, strain dnm1, hits give low values 0.893 | S. cerevisiae deletion strains, locus YLR320W, strain mms22, hits give low values 0.784 | S. cerevisiae deletion strains, locus YMR058W, strain fet3, hits give low values 0.897 | S. cerevisiae deletion strains, locus YMR205C, strain PFK2, hits give low values 0.859 | S. cerevisiae deletion strains, locus YNL248C, strain rpa49, hits give low values 0.878 | S. cerevisiae deletion strains, locus YOR001W, strain rrp6, hits give low values 0.817 | S. cerevisiae deletion strains, locus YOR083W, strain WHI5, hits give low values 0.857 | S. cerevisiae deletion strains, locus YOR270C, strain vph1, hits give low values 0.449 | S. cerevisiae deletion strains, locus YOR290C, strain snf2, hits give low values 0.638
inactive: S. cerevisiae deletion strains, locus YJR075W, strain HOC1, hits give low values 0.954 and 0.993 | S. cerevisiae deletion strains, locus YKL009W, strain mrt4, hits give low values 0.963 | S. cerevisiae deletion strains, locus YKL068W, hits give low values 0.993 | S. cerevisiae deletion strains, locus YKL085W, strain MDH1 (second series), hits give low values 0.99 | S. cerevisiae deletion strains, locus YKL085W, strain MDH1, hits give low values 0.99 | S. cerevisiae deletion strains, locus YKL160W, strain elf1, hits give low values 0.914 | S. cerevisiae deletion strains, locus YKL190W, strain CNB1, hits give low values 0.974 | S. cerevisiae deletion strains, locus YKR001C, strain vps1, hits give low values 0.939 | S. cerevisiae deletion strains, locus YKR026C, strain gcn3, hits give low values 1.03 | S. cerevisiae deletion strains, locus YKR091W, strain srl3, hits give low values 1.01 | S. cerevisiae deletion strains, locus YLL026W, hits give low values 0.988 | S. cerevisiae deletion strains, locus YLL041C, strain sdh2, hits give low values 1.02 | S. cerevisiae deletion strains, locus YLR027C, strain aat2, hits give low values 0.927 | S. cerevisiae deletion strains, locus YLR039C, strain RIC1, hits give low values 1.02 | S. cerevisiae deletion strains, locus YLR058C, strain SHM2, hits give low values 0.977 | S. cerevisiae deletion strains, locus YLR102C, strain apc9, hits give low values 0.993 | S. cerevisiae deletion strains, locus YLR113W, strain HOG1, hits give low values 0.967 | S. cerevisiae deletion strains, locus YLR221C, strain rsa3, hits give low values 0.932 | S. cerevisiae deletion strains, locus YLR258W, strain gsy2, hits give low values 0.981 | S. cerevisiae deletion strains, locus YLR262C, strain YPT6 (second series), hits give low values 1.06 | S. cerevisiae deletion strains, locus YLR262C, strain YPT6, hits give low values 1.04 | S. cerevisiae deletion strains, locus YLR268W, strain sec22, hits give low values 0.98 | S. cerevisiae deletion strains, locus YLR330W, strain CHS5, hits give low values 0.995 | S. cerevisiae deletion strains, locus YLR342W, strain FKS1 (second series), hits give low values 0.94 | S. cerevisiae deletion strains, locus YLR342W, strain FKS1, hits give low values 0.936 | S. cerevisiae deletion strains, locus YLR357W, strain rsc2, hits give low values 0.877 | S. cerevisiae deletion strains, locus YLR370C, strain arc18, hits give low values 0.962 | S. cerevisiae deletion strains, locus YLR371W, strain rom2, hits give low values 0.989 | S. cerevisiae deletion strains, locus YLR384C, strain iki3, hits give low values 1.04 | S. cerevisiae deletion strains, locus YLR418C, strain cdc73, hits give low values 0.921 | S. cerevisiae deletion strains, locus YML016C, strain PPZ1, hits give low values 0.992 | S. cerevisiae deletion strains, locus YML032C, strain rad52, hits give low values 0.972 | S. cerevisiae deletion strains, locus YML120C, strain ndi1, hits give low values 0.939 | S. cerevisiae deletion strains, locus YML124C, strain tub3, hits give low values 1 | S. cerevisiae deletion strains, locus YMR078C, strain ctf18, hits give low values 0.983 | S. cerevisiae deletion strains, locus YMR125W, strain sto1, hits give low values 0.995 | S. cerevisiae deletion strains, locus YMR129W, hits give low values 0.966 | S. cerevisiae deletion strains, locus YMR223W, strain ubp8, hits give low values 0.978 | S. cerevisiae deletion strains, locus YMR231W, strain pep5, hits give low values 1.02 | S. cerevisiae deletion strains, locus YMR263W, strain SAP30, hits give low values 0.986 and 0.997 | S. cerevisiae deletion strains, locus YMR307W, strain GAS1, hits give low values 1.04 and 0.999 | S. cerevisiae deletion strains, locus YNL067W, strain RPL9B, hits give low values 0.987 | S. cerevisiae deletion strains, locus YNL071W, strain lat1, hits give low values 1.01 | S. cerevisiae deletion strains, locus YNL128W, strain TEP1, hits give low values 0.965 | S. cerevisiae deletion strains, locus YNL153C, strain GIM3, hits give low values 0.974 | S. cerevisiae deletion strains, locus YNL183C, strain NPR1, hits give low values 0.937 | S. cerevisiae deletion strains, locus YNL197C, strain WHI3, hits give low values 1.1 | S. cerevisiae deletion strains, locus YNL209W, strain ssb2, hits give low values 1.02 | S. cerevisiae deletion strains, locus YNL224C, strain SQS1, hits give low values 1.01 | S. cerevisiae deletion strains, locus YNL233W, strain BNI4, hits give low values 0.985 | S. cerevisiae deletion strains, locus YNL250W, strain rad50, hits give low values 0.986 | S. cerevisiae deletion strains, locus YNL271C, strain bni1, hits give low values 1.01 | S. cerevisiae deletion strains, locus YNL298W, strain CLA4, hits give low values 1.01 | S. cerevisiae deletion strains, locus YNL307C, strain MCK1, hits give low values 0.927 | S. cerevisiae deletion strains, locus YNL322C, strain KRE1 (second series), hits give low values 1.03 | S. cerevisiae deletion strains, locus YNL322C, strain KRE1, hits give low values 0.99 | S. cerevisiae deletion strains, locus YNR049C, strain mso1, hits give low values 0.991 | S. cerevisiae deletion strains, locus YNR052C, strain pop2, hits give low values 0.996 | S. cerevisiae deletion strains, locus YOL006C, strain TOP1, hits give low values 0.848 | S. cerevisiae deletion strains, locus YOL012C, strain htz1 0.998 | S. cerevisiae deletion strains, locus YOL147C, strain pex11, hits give low values 1 | S. cerevisiae deletion strains, locus YOR061W, strain CKA2, hits give low values 0.972 | S. cerevisiae deletion strains, locus YOR069W, strain VPS5, hits give low values 0.991 | S. cerevisiae deletion strains, locus YOR070C, strain gyp1, hits give low values 0.963 | S. cerevisiae deletion strains, locus YOR080W, strain dia2, hits give low values 1 | S. cerevisiae deletion strains, locus YOR083W, strain WHI5 (second series), hits give low values 0.874 | S. cerevisiae deletion strains, locus YOR106W, strain vam3, hits give low values 0.92 | S. cerevisiae deletion strains, locus YOR136W, strain idh2, hits give low values 0.986 | S. cerevisiae deletion strains, locus YOR144C, strain elg1, hits give low values 1 | S. cerevisiae deletion strains, locus YOR184W, strain ser1, hits give low values 0.894 | S. cerevisiae deletion strains, locus YOR231W, strain MKK1, hits give low values 0.984 | S. cerevisiae deletion strains, locus YOR265W, strain rbl2, hits give low values 0.992 | S. cerevisiae deletion strains, locus YOR316C, strain cot1, hits give low values 0.995 | S. cerevisiae deletion strains, locus YPL051W, strain arl3, hits give low values 0.954 | S. cerevisiae deletion strains, locus YPL055C, strain LGE1, hits give low values 0.924 | S. cerevisiae deletion strains, locus YPL078C, strain atp4, hits give low values 0.956 | S. cerevisiae deletion strains, locus YPL106C, strain sse1, hits give low values 1.07 | S. cerevisiae deletion strains, locus YPL240C, strain hsp82, hits give low values 1.02 | S. cerevisiae deletion strains, locus YPL241C, strain CIN2, hits give low values 0.986 and 1 | S. cerevisiae deletion strains, locus YPL256C, strain CLN2, hits give low values 0.965 | S. cerevisiae deletion strains, locus YPR119W, strain clb2, hits give low values 0.995 | S. cerevisiae deletion strains, locus YPR141C, strain kar3, hits give low values 0.996 | S. cerevisiae deletion strains, locus YPR163C, strain tif3, hits give low values 1 | S. cerevisiae deletion strains, locus YPR167C, strain met16, hits give low values 0.986 | S. cerevisiae deletion strains, strain wtn01, hits give low values 0.989 | S. cerevisiae strains, strain wild type, hits give low values 0.993
